Source: PubChem BioAssay (National Center for Advancing Translational Sciences (NCATS))
Shown are actives, neighbours in structure and some others; about 10% of the full set was active somewhere.
NIH3T3 tox: Cytotoxic Profiling in NIH 3T3 Cell Line of Diverse Libraries Using Quantitative High-Throughput Screening; NIH 3T3 viability, CellTiter-Glo ATP luminescence, 48-72 h; hit rate 4.3% among 94,000; Potency, µM (titrated, usually from 96.7 µM), usual class: inhibitors; note: nearly all actives have a fitted effect of over 55% in size
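Mouse fibroblast NIH 3T3 cells, 400 per well, received compound via pintool and were incubated for 48 or 72 hr prior to CellTiter-Glo ATP luminescence measurement.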
HEK293 tox: Cytotoxic Profiling in HEK 293 Cell Line of Diverse Libraries Using Quantitative High-Throughput Screening | HEK 293 viability, ATP luminescence (CellTiter-Glo), 48-72 h | Potency, µM (titrated, usually from 115 µM), most hits filed as inhibitors | hit rate 6.6% among 94,000; note: nearly all actives have a fitted effect of over 60% in size
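Cytotoxicity was scored by loss of ATP-coupled luminescence (CellTiter-Glo) in HEK 293 cells. Compound treatment ran 48 or 72 hr at 37 degree Celsius, 5% CO2, 95% humidity.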
hNpr1 antagonist: Natriuretic polypeptide receptor (hNpr1) antagonism - Primary qHTS; hit rate 1.6% among 76,000; Potency, µM (doses to about 46.3 µM), most hits filed as inhibitors; Atrial natriuretic peptide receptor 1 (Homo sapiens), P16066; HEK293 hNpr1 GloSensor cGMP, ANP-stimulated luminescence; calls by dose curve; note: nearly all actives have a fitted effect of over 60% in size
Target sequence (P16066 whole entry, looked up): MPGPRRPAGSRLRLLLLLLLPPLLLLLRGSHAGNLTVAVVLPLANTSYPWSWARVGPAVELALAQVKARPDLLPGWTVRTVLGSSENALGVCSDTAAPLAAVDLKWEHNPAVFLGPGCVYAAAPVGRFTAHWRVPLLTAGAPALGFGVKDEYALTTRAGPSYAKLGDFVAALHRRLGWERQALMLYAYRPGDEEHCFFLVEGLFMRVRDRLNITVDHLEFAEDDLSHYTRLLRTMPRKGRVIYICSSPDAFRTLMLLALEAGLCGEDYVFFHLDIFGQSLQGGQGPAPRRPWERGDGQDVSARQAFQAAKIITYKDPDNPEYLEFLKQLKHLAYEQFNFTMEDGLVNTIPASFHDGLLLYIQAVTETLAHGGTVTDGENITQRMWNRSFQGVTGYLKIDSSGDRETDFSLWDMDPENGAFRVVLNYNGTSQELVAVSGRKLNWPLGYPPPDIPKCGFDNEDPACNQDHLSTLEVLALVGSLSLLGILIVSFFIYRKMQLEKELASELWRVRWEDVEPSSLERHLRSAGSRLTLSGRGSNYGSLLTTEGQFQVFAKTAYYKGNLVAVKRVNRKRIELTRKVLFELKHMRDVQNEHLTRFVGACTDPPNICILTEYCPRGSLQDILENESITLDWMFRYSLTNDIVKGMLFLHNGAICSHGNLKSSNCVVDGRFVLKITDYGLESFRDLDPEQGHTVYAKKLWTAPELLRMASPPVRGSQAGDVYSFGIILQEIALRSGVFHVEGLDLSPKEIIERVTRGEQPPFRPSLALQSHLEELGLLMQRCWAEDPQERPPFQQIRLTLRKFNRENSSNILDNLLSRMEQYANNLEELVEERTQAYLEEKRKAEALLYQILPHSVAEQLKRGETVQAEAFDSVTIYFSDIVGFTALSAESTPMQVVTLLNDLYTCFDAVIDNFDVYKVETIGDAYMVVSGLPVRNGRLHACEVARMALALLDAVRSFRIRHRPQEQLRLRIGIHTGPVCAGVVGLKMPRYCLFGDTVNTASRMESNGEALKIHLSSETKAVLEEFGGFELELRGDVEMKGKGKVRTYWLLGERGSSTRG
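HEK293 cells stably expressing human Npr1 and cGMP GloSensor pGS-40F, loaded 2 h with 2% GloSensor reagent, given compound 30 min at room temperature. Luminescence read before and 20 min after 0.1 nM hNppA.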
FLuc inh: Firefly luciferase inhibition profiling of diverse chemical library using quantitative high-throughput screening; Luciferin 4-monooxygenase (Photinus pyralis), P08659; purified P. pyralis luciferase, luminescence, biochemical; Potency, µM (titrated, usually from 115 µM), usual class: inhibitors; hit rate 2.5% among 76,000; AID 1347043, 2019; note: nearly all actives have a fitted effect of over 65% in size
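Biochemical qHTS: compound (6-point titration) added to 10uM D-luciferin plus 10uM ATP in Tris acetate pH 7.5 buffer with Mg, Tween-20 and BSA, then purified enzyme at 10nM; light output imaged.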
GPT2 inhibitor: Primary qHTS assay for inhibitors of Glutamate pyruvate transaminase 2 (GPT2). Alanine aminotransferase 2 (Homo sapiens), Q8TD30. Recombinant GPT2, coupled pyruvate oxidase/HRP Amplex Red fluorescence. Potency, µM (titrated, usually from 57.7 µM), usual class: inhibitors. hit rate 0.25% among 100,000; note: nearly all actives have a fitted effect of over 60% in size
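Inhibition is scored from Amplex Red fluorescence generated when pyruvate oxidase and HRP act on pyruvate released by GPT2. Reactions contain 10ng/uL enzyme, 250uM a-KG and 2mM L-alanine and run 30 min at room temperature.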
Each line names hits and unclear results; the compound was inactive in the other large screens; ! = not active in a repeat. Unless noted, calls come from the whole dose curve; as a rule, active = well fitted curve in the direction sought with a large enough effect; inconclusive = small, poorly fitted or top-dose-only effect, or another doubt; inactive = no such curve, though single readings can be large; an effect the other way counts as inactive or inconclusive.

c1ccc(O[C@H]2COCCN(Cc3ccc(-c4ccccc4)cc3)C2)cc1	NIH3T3 tox inconclusive
CCOC(=O)C1CCN(C(=O)c2ccc3nc(-c4ccncc4)oc3c2)CC1	none (no result: hNpr1 antagonist, FLuc inh)
O=C(NC1CCN(c2cc(-c3ccc(Cl)cc3)[nH]n2)C1)c1ccc(F)c(F)c1 (centres undefined)	NIH3T3 tox inconclusive, HEK293 tox inconclusive
CC(=O)N1CCC(Cc2ncc(C)n2CC2CC2)C1 (centres undefined)	none
O=C(NCc1nnc2cc(-c3nc(C4CC4)no3)ccn12)c1c(F)cccc1F	NIH3T3 tox inconclusive, HEK293 tox 35.5µM
CCN(CCCNC(=O)CC1=C2CCCCC2N(C)C1=O)c1ccccc1 (centres undefined)	none (no result: hNpr1 antagonist, FLuc inh)
O=C1CC(c2ccccc2)N(C(=O)CNC(=O)c2[nH]nc3c2COc2ccccc2-3)CCCCCN1 (centres undefined)	NIH3T3 tox inconclusive, HEK293 tox 31.6µM
CCc1nnc2ccc(N3CCN(C(C)C)CC3)nn12	none
COc1ccc(CN2C(=O)[C@@H]3C[C@@H](CN3Cc3ccccc3C)Oc3ccccc32)cc1	NIH3T3 tox inconclusive, HEK293 tox 70.8µM
CS(=O)(=O)c1ccc(-c2cnc([C@@H]3COCCN3Cc3ccccc3O)[nH]2)cc1	NIH3T3 tox inconclusive, HEK293 tox inconclusive
CO[C@H]1C(=O)N(C)C2(CCN(C(=O)C3CCCCC3)CC2)[C@@H]1C(=O)N(C)c1ccccc1	NIH3T3 tox inconclusive (no result: hNpr1 antagonist, FLuc inh, GPT2 inhibitor)
Cc1cccc(NC(=O)Cn2c(-c3cccc(Cl)c3)nc(C)c(CCO)c2=O)c1	NIH3T3 tox inconclusive, HEK293 tox 39.8µM
O=C(Cc1ccccc1)N1CCC2(Cc3ccccc3NC2=O)C1 (centres undefined)	HEK293 tox 100µM
COc1ccccc1-c1ccc(C(=O)N2CCC(NC(=O)Nc3ccc(Cl)cc3)CC2)cc1	NIH3T3 tox inconclusive, HEK293 tox 32µM (no result: hNpr1 antagonist, FLuc inh)
O=C(C1CC1)N1CCC(C(=O)N2CCCC(c3nc4ncccc4[nH]3)C2)CC1 (centres undefined)	none (no result: hNpr1 antagonist, FLuc inh)
COc1cc(=O)n2c(c1C(=O)Nc1ccc(C)cc1)CCCC2	NIH3T3 tox inconclusive
Cc1ccc(-c2cc3c(=O)n(CCNC(=O)c4ccc(F)cc4)ccn3n2)c(C)c1	HEK293 tox inconclusive, hNpr1 antagonist inconclusive, FLuc inh inconclusive
O=C(NC1CCN(c2cc(-c3ccc(F)cc3)[nH]n2)C1)c1ccc(Br)o1 (centres undefined)	NIH3T3 tox inconclusive, HEK293 tox inconclusive, GPT2 inhibitor inconclusive
COc1ccc(C(=O)Nc2ccc([C@H]3OCC(=O)N(C(C)C)[C@@H]3CO)cc2)cc1	NIH3T3 tox inconclusive, HEK293 tox inconclusive, FLuc inh 25µM
COc1cccc(C(=O)N2CCC3(CC2)Cc2ccccc2NC3=O)c1	NIH3T3 tox 35.5µM, HEK293 tox 44.7µM
CC1(C(=O)Nc2ccncc2)CCCc2cnc(Nc3ccccc3)nc21 (centres undefined)	NIH3T3 tox inconclusive, HEK293 tox inconclusive
Cc1ccc2nc([C@H]3CCN(Cc4ccc(C(F)(F)F)cc4)C3)[nH]c2c1	NIH3T3 tox 35.5µM, HEK293 tox 28.2µM, hNpr1 antagonist inconclusive, GPT2 inhibitor inconclusive
Cc1ccc(C2Cn3nnc(C(=O)N4CCN(C(=O)c5cccc(N(C)C)c5)CC4)c3CO2)cc1 (centres undefined)	HEK293 tox 17.8µM, hNpr1 antagonist inconclusive, FLuc inh inconclusive
O=[S+]([O-])(Nc1nncs1)c1ccc2c(c1)OCCN(Cc1ccncc1)C2	NIH3T3 tox inconclusive
CC1(C)CC(=O)C2=C(C1)NC(=S)NC2c1cccc(O)c1 (centres undefined)	none (no result: NIH3T3 tox, HEK293 tox, hNpr1 antagonist, FLuc inh)
CC(=O)Nc1ccc(C(=O)N2Cc3ccccc3OC3(CCN(C(=O)N(C)C)CC3)C2)cc1	none (no result: hNpr1 antagonist, FLuc inh)
N#Cc1cccc(CN2Cc3[nH]cnc3C[C@H]2c2nc(-c3cccc([N+](=O)[O-])c3)no2)c1	NIH3T3 tox inconclusive, HEK293 tox inconclusive
Cc1nn(-c2ccccc2)c2c1C(C)N(C1CCN(C(=O)c3ccccc3)C1)C2=O (centres undefined)	NIH3T3 tox inconclusive, HEK293 tox 45µM (no result: hNpr1 antagonist, FLuc inh, GPT2 inhibitor)
Cc1cc(-c2nc3ccncc3[nH]2)c(C)o1	NIH3T3 tox inconclusive, HEK293 tox inconclusive, FLuc inh 44.7µM, GPT2 inhibitor inconclusive
CCc1ccc(NC(=O)Cn2ccn3nc4c(c3c2=O)CC(C)CC4)cc1 (centres undefined)	NIH3T3 tox inconclusive, HEK293 tox 44.7µM
COCCN1C(=O)[C@@H]2C[C@@H](CN2Cc2ccc(C(F)(F)F)cc2)Oc2ccccc21	NIH3T3 tox inconclusive, HEK293 tox 79.4µM, GPT2 inhibitor inconclusive
O=C(N[C@@H]1CN(C(=O)Nc2cccc(C(F)(F)F)c2)CCC[C@H]1O)c1ccc(OCc2ccccc2)cc1	NIH3T3 tox 39.8µM, HEK293 tox 31.6µM
COc1cccc(C(=O)N2CCC(N(Cc3ccccc3)C3CCOCC3)CC2)c1	NIH3T3 tox inconclusive, HEK293 tox inconclusive, FLuc inh inconclusive
CCCc1noc(-c2ccn3c(CNC(=O)Cc4ccc(Cl)cc4)nnc3c2)n1	none
OCC1CNCCC12CCN(Cc1ccc3ccccc3c1)CC2 (centres undefined)	NIH3T3 tox 45µM, HEK293 tox 28µM
Cc1c(-c2ccccc2)[nH]c2c(CNC(=O)Cn3ccc(=O)[nH]c3=O)cc(Cl)cc12	NIH3T3 tox inconclusive, HEK293 tox inconclusive, FLuc inh inconclusive
CN(Cc1ccc(N2CCNC2=O)cc1)CC1CCCN(CCc2ccc(F)cc2)C1 (centres undefined)	NIH3T3 tox inconclusive, HEK293 tox inconclusive
CC(=O)N1Cc2ccccc2CC2(CCCCN2Cc2cccnc2)C1 (centres undefined)	none (no result: hNpr1 antagonist, FLuc inh)
COCCNc1ncc(-c2ccccc2)c2c1OCC2	NIH3T3 tox inconclusive, HEK293 tox inconclusive, FLuc inh 28.2µM
COc1cccc(CN2CCOC3CCN(C(=O)c4ccccc4)CC3C2=O)c1 (centres undefined)	NIH3T3 tox inconclusive
COc1ccccc1-c1ccc(C(=O)N2CCC(NC(=O)C3CCCC3)CC2)cc1	NIH3T3 tox inconclusive, HEK293 tox inconclusive (no result: hNpr1 antagonist, FLuc inh)
CN(C)c1ccc(NC(=O)c2cc(-c3ccc(C(F)(F)F)cc3)nc3c2cnn3C)cc1	none (no result: hNpr1 antagonist, FLuc inh, GPT2 inhibitor)
Cc1noc(C)c1CC(=O)NC1CCCc2c1[nH]c1ccccc21 (centres undefined)	NIH3T3 tox 39.8µM, HEK293 tox inconclusive
O=C(NCc1cccs1)C1CCCN(Cc2cccc(-c3ccsc3)c2)C1 (centres undefined)	NIH3T3 tox inconclusive, HEK293 tox 40µM (no result: hNpr1 antagonist, FLuc inh)
O=C(CCc1ccccc1)N1CCCN(c2cc(-c3ccccc3)[nH]n2)CC1	NIH3T3 tox inconclusive, HEK293 tox inconclusive, GPT2 inhibitor inconclusive
CC(C)c1noc(-c2cccn3c(CNC(=O)Cc4ccccc4Cl)nnc23)n1	none
